Records with an inconclusive call do not appear. Entries that show only a call come without a potency. Calls of active or inactive are those of the source. Calls follow the shape of the dose curve; as a rule, active = well fitted curve in the direction sought with a large enough effect; inconclusive = small, poorly fitted or top-dose-only effect, or another doubt; inactive = no such curve, though single readings can be large or run the other way.
These compounds were tested against phosphoglycerate mutase (Leishmania major) (UniProt Q4Q090) (assay: qHTS Validation Assay to Find Inhibitors of Phosphoglycerate Mutase (AID 504548)). Conditions: biochemical enzyme activity; Potency: inhibition qHTS; series mostly up to 57.5 µM.
Chain of phosphoglycerate mutase (Leishmania major) (Q4Q090 1-553): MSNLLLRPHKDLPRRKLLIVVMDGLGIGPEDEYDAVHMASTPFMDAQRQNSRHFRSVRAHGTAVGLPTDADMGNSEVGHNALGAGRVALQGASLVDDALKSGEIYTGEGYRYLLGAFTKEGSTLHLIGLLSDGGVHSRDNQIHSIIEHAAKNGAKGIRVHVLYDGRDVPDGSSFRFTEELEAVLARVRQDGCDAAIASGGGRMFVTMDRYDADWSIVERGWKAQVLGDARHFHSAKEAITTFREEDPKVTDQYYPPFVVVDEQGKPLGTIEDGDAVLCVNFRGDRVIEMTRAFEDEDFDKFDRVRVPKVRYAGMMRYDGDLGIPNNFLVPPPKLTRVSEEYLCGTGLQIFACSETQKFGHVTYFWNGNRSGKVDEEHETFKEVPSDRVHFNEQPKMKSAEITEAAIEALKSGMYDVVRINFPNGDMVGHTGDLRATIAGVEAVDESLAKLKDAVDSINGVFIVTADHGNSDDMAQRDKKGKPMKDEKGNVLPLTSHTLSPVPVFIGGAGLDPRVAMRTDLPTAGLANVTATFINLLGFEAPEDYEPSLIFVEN
Excerpt: NIH Molecular Libraries Probe Production Network [MLPCN]
NIH Chemical Genomics Center [NCGC]
PI Name: Malcolm Walkinshaw, University of Edinburgh
Several species of the Trypanosomatidae family of parasitic protozoans cause a spectrum of diseases throughout the tropical and subtropical world. Sleeping sickness, caused by two subspecies of Trypanosoma brucei, is endemic to areas of sub-Saharan Africa, while Chagas disease, a manifestation of Trypanosoma cruzi infection, is prevalent throughout Central and South America. In addition, many species of Leishmania are responsible for a range of cutaneous and visceral diseases, causing ulcers, destructive lesions and kalaazar, a lethal infection of the viscera. Collectively, these organisms infect 30 million people worldwide (~500 million live in endemic areas), and account for ~130,000 deaths annually. Given their debilitating and prevalent nature, trypanosomatid parasites impose a heavy medical, economic and social burden on entire populations, primarily in the developing world. The problem is further exacerbated by the fact that existing treatments have progressed little in the past 50 years, and current drugs show high toxicity and poor efficacy.
Blood-stream stages of T. brucei are entirely dependent on glycolysis as a source of ATP, and the tricarboxylic acid cycle and oxidative phosphorylation are both repressed. Glycolysis in axenically cultured T. cruzi, representing the intracellular pathogenic stage, is also essential for these parasites. […] Previous studies have shown that the glycolytic enzyme, phosphoglycerate mutase (PGAM), is a viable target for drugs to kill these parasites. […] Furthermore, the cobalt centers present within PGAM are only found in trypanosomatid and plant PGAMs, and are known to be required for activity, thereby providing an additional target. Moreover, trypanosomatid PGAMs are completely different from the enzyme that performs the same function in humans: the parasite and host enzymes share no structural or even mechanistic features; specificity is therefore unlikely to be an issue.
NCGC Assay Protocol Summary:
Briefly, 3ul of substrate buffer (all columns) are dispensed into Greiner white solid bottom 1536-well assay plates. Compounds are then transferred via Kalypsys pin tool equipped with 1536-pin array (10nl slotted pins, V&P Scientific, San Diego, CA). Following addition of compound, 1ul of Lm PGAM (1.25nM final concentration, columns […]) is added to initiate the reaction; columns 3-4 receive only TEA buffer as negative controls. The plates are then incubated at room temperature for 45 minutes. Kinase-GloPlus reagent is added (2ul) and plates incubated for 10 minutes, before being transferred to a ViewLux high-throughput CCD imager (PerkinElmer) wherein single end-point measurements of luminescence are acquired using a clear filter. All reagents are diluted in an assay buffer consisting of 100 mM TEA (pH 7.6), 5 mM MgCl2 and 0.01% Tween-20.
With `CN(C(=O)Cc1ccc(Cl)c(Cl)c1)C(CN1CCCC1)c1cccc(OCC(=O)O)c1` (stereo not given) the Potency was “inactive”.
`NNC(=O)c1ccc(O)cc1` was tested, and the Potency was “inactive”.
`C#CCN[C@H](C)Cc1ccccc1` was tested, and the Potency was “inactive”.
With `CCCN1CC[C@@H]2c3cc(O)ccc3CC[C@@H]21` the Potency was “inactive”.
For `N[C@@]1(C(=O)O)CC[C@@H](C(=O)O)C1`, the Potency was “inactive”.
For `COc1ccc2c(c1)[C@@]13CCCC[C@H]1[C@@H](C2)NCC3`, the Potency was “inactive”.
For `NC(=O)c1ccc(OCC(O)CN2CC=C(c3ccc(F)cc3)CC2)cc1` (stereo not given), the Potency was “inactive”.
For `N[C@@H](CCl)C(=O)O`, the Potency was “inactive”.
With `CCNC(=O)[C@H]1O[C@@H](n2cnc3c(N)ncnc32)[C@H](O)[C@@H]1O` the Potency was “inactive”.
In the case of `CCS(=O)(=O)Nc1cccc(C(=C2CCCCC2)c2cnc[nH]2)c1`, the Potency is reported as “inactive”.
`OCc1cnc[nH]1` was tested, and the Potency was “inactive”.
With `c1ccc2c(c1)[I+]c1ccccc1-2` the Potency was “inactive”.
`Nc1ccc(CCN2CCN(c3cccc(C(F)(F)F)c3)CC2)cc1` was tested, and the Potency was “inactive”.
In the case of `NCC(CP(=O)(O)O)c1ccc(Cl)cc1` (stereo not given), the Potency is reported as “inactive”.
In the case of `O=S1(=O)N(CCN2CC=C(c3c[nH]c4cc(F)ccc34)CC2)c2cccc3c2N1CCC3`, the Potency is reported as “inactive”.
With `CCCN(CCC)C1Cc2cc(OC)c(OC)cc2C1` the Potency was “inactive”.
For `COc1ccc2[nH]cc(CCN)c2c1`, the Potency was “inactive”.
In the case of `CC(=O)NBr`, the Potency is reported as “inactive”.
For `NCCc1ccc(S(=O)(=O)F)cc1`, the Potency was “inactive”.
For `C[C@H](Cc1ccc2c(c1)OC(C(=O)O)(C(=O)O)O2)NC[C@H](O)c1cccc(Cl)c1`, the Potency was “inactive”.
With `CCCN(CCC)CCc1c[nH]c2ccc(C(N)=O)cc12` the Potency was “inactive”.
In the case of `NCCCP(=O)(O)O`, the Potency is reported as “inactive”.
In the case of `C[N+](C)(C)CC#CCOC(=O)Nc1cccc(Cl)c1`, the Potency is reported as “inactive”.
With `C=CCN1CCC23c4c5ccc(O)c4O[C@H]2C(=O)CC[C@@]3(O)C1C5` (stereo not given in full) the Potency was “inactive”.
With `O=[N+]([O-])/C=C/c1ccc2c(c1)OCO2` the Potency was “inactive”.
In the case of `CCCN1CCC[C@@H](c2cccc(O)c2)C1`, the Potency is reported as “inactive”.
`CCCN(CCC)C1CCc2cccc(O)c2C1` (stereo not given) was tested, and the Potency was “inactive”.
With `CN1CCc2cccc(Cl)c2CC1` the Potency was “inactive”.
In the case of `COc1ccc2[nH]c3c(c2c1)CCNC3`, the Potency is reported as “inactive”.
With `COC(=O)N1CCN(C(=O)Cc2ccc(Cl)c(Cl)c2)C(CN2CCCC2)C1` (stereo not given) the Potency was “inactive”.
For `CCCC[N+]1(C)C2CC(OC(=O)[C@H](CO)c3ccccc3)CC1C1OC12` (stereo not given in full), the Potency was “inactive”.
For `C[Se]C[C@H](N)C(=O)O`, the Potency was “inactive”.
With `CC12NC(Cc3ccccc31)c1ccccc12` (stereo not given) the Potency was “inactive”.
`C[C@]12Cc3cn4c(nc3C=C1CCC1C2CC[C@@]2(C)[C@H]1CC[C@@]2(O)C#N)nc1ccccc14` (stereo not given in full) was tested, and the Potency was “inactive”.
With `Oc1ccc2c3c1O[C@H]1c4oc5ccccc5c4C[C@@]4(O)C(C2)N(CC2CC2)CCC314` (stereo not given in full) the Potency was “inactive”.
For `CN(N=O)c1ccc(O)c(O)c1`, the Potency was “inactive”.
With `COc1ccc2c(c1O)-c1cccc3c1[C@@H](C2)N(C)CC3` the Potency was “inactive”.
For `CCCN(CCC)[C@@H]1CCc2cccc(O)c2C1`, the Potency was “inactive”.
With `O=[N+]([O-])c1cc(O)c(O)c([N+](=O)[O-])c1` the Potency was “inactive”.
For `CCOC(=O)c1ncn2c1[C@@H]1CCCN1C(=O)c1cc(OC)ccc1-2`, the Potency was “inactive”.

Reference: PubChem BioAssay (NCATS)
